This is an account of results in the supplement of paper PMC13380429.

A number with no mark means an inactive call.

The subject of this experiment is Vero E6 infected with SARS-CoV-2. The experiment can be described thus: inhibition of SARS-CoV-2 cytopathic effect; higher = more antiviral protection, active = above 15. The conditions noted are these: 48 h.

As for `Cc1ccc2c(c1)C(=O)[C@]1(O)CCN(c3ccccc3)C1=N2` (racemic) [blebbistatin-(+/-)], the “inhibition of SARS-CoV-2 cytopathic effect” value (shortened to “inhibition”) reads like this: (1 nM) 0.35%; (8.33 nM) -0.695%; (100 nM) -1.93%; (833.33 nM) -1.36%; (10000 nM) -2.33%.

`CC(C)Oc1ccc(-c2nc(-c3cccc4c3CC[C@@H]4NCCO)no2)cc1C#N` [ozanimod]: the “inhibition” value (1 nM) was -1.23%; the “inhibition” value (8.33 nM) is -0.27%; the “inhibition” value (100 nM) was 2.87%; the “inhibition” value (833.33 nM) is 0.63%; the “inhibition” value (10000 nM) is 59.2% (active).

As to `CCOC(=O)c1c(CSc2ccccc2)n(C)c2cc(Br)c(O)c(CN(C)C)c12` [arbidol], the “inhibition” value is -1.24% (1 nM); 3.62% (8.33 nM); 2.92% (100 nM); 4.8% (833.33 nM); 3.91% (10000 nM).

Consider `N[C@H]1C[C@@H]1c1ccccc1` (racemic) [tranylcypromine], for which the “inhibition” value reads like this: (1 nM) 0.8%; (8.33 nM) -0.11%; (100 nM) -0.1%; (833.33 nM) 0.19%; (10000 nM) 2.21%.

For the compound `CCC(=O)NC[C@H](Cc1ccc(OCCc2nc(-c3ccccc3)oc2C)cc1)N/C(C)=C\C(=O)c1ccc(C(F)(F)F)cc1`, the “inhibition” value is -1.03% (1 nM); 0.69% (8.33 nM); 0.66% (100 nM); 1.86% (833.33 nM); 5.34% (10000 nM).

In the case of `CCCN1CCC[C@@H]2Cc3nc(N)ncc3C[C@H]21` [quinelorane], the “inhibition” value (1 nM) is 0.91%; the “inhibition” value (8.33 nM) was -0.4%; the “inhibition” value (100 nM) is 0.8%; the “inhibition” value (833.33 nM) is -1.2%; the “inhibition” value (10000 nM) is -1.06%.

Turning to `C1=N/C2=N/c3ccc(OCCN4CCCC4)c(c3)COC/C=C/COCc3cccc(c3)C(=C1)N2` [pacritinib], the “inhibition” value is -0.44% (1 nM); 0.71% (8.33 nM); 0.95% (100 nM); 0.27% (833.33 nM); -15% (10000 nM).
